Source: PubChem BioAssay (The Scripps Research Institute Molecular Screening Center)
TLR9-MyD88 block: blocks human TLR9 binding to MyD88; Q9NR96+Q99836; CHO BLA complementation TLR9-MyD88, CCF4 FRET ratio; inhibition, % at 4.98 µM; 340,000 compounds, 0.21% hits; AID 504734;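 active = inhibition above the mean over all tested compounds plus 3 SD, cut at about 21% in these data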;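 also: 0% = DMSO only wells and 100% = clavulanate BLA inhibitor control wells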
PRMT1 FP inh: blocks human protein arginine methyltransferase 1; recombinant PRMT1, activity-based probe fluorescence polarization; inhibition, % at 2.79 µM; 370,000 compounds, 1.3% hits; Q99873;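 active = inhibition above about 21% made by adding two undisclosed values, limit read from the data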
rCAG RNA binder: binds r(CAG) RNA repeats. r(CAG) RNA repeat, TO-PRO-1 dye displacement fluorescence. inhibition, % at 3 µM. 370,000 compounds, 1.3% hits. AID 651821;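 active = inhibition above the plate cutoff, the mean of all test compounds on that plate plus 3 SD, cut at about 35% in these data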;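 also: 0% = DMSO alone and 100% = 100 µM mitoxantrone as full dye displacement; higher means more dye released from RNA so lower well fluorescence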
ABHD5 PLIN5 PPI: ABHD5-PLIN5 protein interaction inhibition; inhibition, % at 4 µM; Split G. princeps luciferase complementation, luminescence, 4 h; Q00G26+Q8WTS1; 360,000 compounds, 0.78% hits;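 active = inhibition above the mean inhibition across every tested compound plus 3 SD, cut at about 22% in these data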;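 also: 0% = DMSO only wells and the 100% control is not disclosed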
TLR4-MyD88 BLA: inhibitors of human TLR4-MyD88 binding; O00206+Q99836; HeLa CL3-4 TLR4/MyD88 BLA complementation, FRET ratio; inhibition, % at 8.4 µM; 200,000 compounds, 0.18% hits; in the data active = inhibition above about 25%;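 also: 0% = vehicle and 100% = reference inhibitor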
Target sequence (O00206 whole entry, looked up): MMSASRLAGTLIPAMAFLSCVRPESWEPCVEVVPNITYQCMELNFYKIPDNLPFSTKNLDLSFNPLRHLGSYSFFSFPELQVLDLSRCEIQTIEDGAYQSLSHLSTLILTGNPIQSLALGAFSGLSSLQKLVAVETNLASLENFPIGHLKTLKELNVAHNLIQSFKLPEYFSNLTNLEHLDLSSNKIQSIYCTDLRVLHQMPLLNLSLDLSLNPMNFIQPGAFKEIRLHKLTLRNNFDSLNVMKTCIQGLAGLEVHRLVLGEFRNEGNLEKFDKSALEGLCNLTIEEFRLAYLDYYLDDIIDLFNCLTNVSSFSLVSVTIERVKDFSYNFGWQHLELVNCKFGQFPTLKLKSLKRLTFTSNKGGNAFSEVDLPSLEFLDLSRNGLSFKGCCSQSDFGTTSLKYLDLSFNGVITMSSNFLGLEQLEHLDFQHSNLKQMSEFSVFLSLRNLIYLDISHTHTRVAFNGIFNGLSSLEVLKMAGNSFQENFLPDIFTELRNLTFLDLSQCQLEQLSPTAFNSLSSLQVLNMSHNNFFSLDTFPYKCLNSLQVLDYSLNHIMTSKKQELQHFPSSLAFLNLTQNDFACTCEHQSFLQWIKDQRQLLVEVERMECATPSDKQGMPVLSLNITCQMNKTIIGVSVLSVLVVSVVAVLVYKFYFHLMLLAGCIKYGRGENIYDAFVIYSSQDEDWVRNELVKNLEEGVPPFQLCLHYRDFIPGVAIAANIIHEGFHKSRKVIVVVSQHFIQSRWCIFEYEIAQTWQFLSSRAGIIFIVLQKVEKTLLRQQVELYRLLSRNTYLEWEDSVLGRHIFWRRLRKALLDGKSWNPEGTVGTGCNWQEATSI
Target sequence (Q99836 whole entry, looked up): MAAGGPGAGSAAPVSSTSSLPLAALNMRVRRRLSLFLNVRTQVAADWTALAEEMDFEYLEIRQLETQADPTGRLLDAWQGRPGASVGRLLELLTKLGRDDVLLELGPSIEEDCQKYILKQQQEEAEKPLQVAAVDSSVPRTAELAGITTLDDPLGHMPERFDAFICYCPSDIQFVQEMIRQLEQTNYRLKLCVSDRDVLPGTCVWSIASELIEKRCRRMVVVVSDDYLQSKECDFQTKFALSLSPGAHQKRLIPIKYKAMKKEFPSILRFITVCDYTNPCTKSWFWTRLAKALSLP
NOD2-RIPK2 inh: inhibitors of human NOD2-RIPK2 interaction | O43353 | CHO BLA complementation NOD2-RIPK2, CCF4 ratio | 360,000 compounds, 0.38% hits | inhibition, % at 4.98 µM | AID 624267; in the data active = inhibition above about 21%;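 also: 0% = vehicle only and 100% = reference blocker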
rCAG binder conf: r(CAG) RNA repeat binding, confirmation. shares compounds with rCAG RNA binder. TO-PRO-1 dye displacement fluorescence. inhibition, % at 3 µM. 4,300 compounds, 70% hits;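 active = inhibition above a per-plate cutoff, the mean inhibition of sample wells plus 3 SD, cut at about 35% in these data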;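 also: loss of TO-PRO-1 fluorescence as compound displaces dye from 1x1 AA loop RNA; 0% = DMSO only wells and 100% = 100 µM mitoxantrone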
DNA CAG counter: counter-screen for rCAG RNA binders: DNA CAG dye complex inhibitors | 4,300 compounds, 94% hits | inhibition, % at 3 µM | shares compounds with rCAG RNA binder | d(CAG) DNA oligo TO-PRO-1 dye displacement, fluorescence;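 active = inhibition above its plate's cutoff, the mean test-well inhibition plus 3 SD, cut at about 4.8% in these data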;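 also: 0% = DNA dye mix with DMSO and 100% = 100 µM mitoxantrone; hits displace the dye from DNA and so lower well fluorescence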
DNA CAG DR: disrupts DNA CAG TO-PRO-1 complex in dose response; shares compounds with rCAG RNA binder; DNA CAG/GTC duplex TO-PRO-1 dye displacement fluorescence; IC50, µM; 250 compounds, 20% hits; in the data active = IC50 below about 10 µM
PRMT1 confirm: PRMT1 (human) inhibition, FP confirmation. inhibition, % at 2.79 µM. shares compounds with PRMT1 FP inh. 3,300 compounds, 42% hits. recombinant His-PRMT1, activity-based probe fluorescence polarization;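 active = mean inhibition across replicates above the hit cutoff derived for the earlier primary screen, cut at about 22% in these data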
* hit, by the source's call; i = inactive; . = not tested or not shown. In the library only some 3.3% were active in any assay of this set; here they are far more common.

SMILES	TLR9-MyD88 block	PRMT1 FP inh	rCAG RNA binder	ABHD5 PLIN5 PPI	TLR4-MyD88 BLA	NOD2-RIPK2 inh	rCAG binder conf	DNA CAG counter	PRMT1 confirm	others
COC(=O)c1ccc(C)c(NC(=O)CSc2sc3c(O)cc(=O)[nH]c3c2C#N)c1	-0.5	48.6*	60.7*	-9.2	.	1.5	44.7*	19.7*	10.3
CCOC(=O)c1ccc(N2C(=O)c3n[nH]c(-c4ccco4)c3C2c2cccc([N+](=O)[O-])c2)cc1 (stereo not given)	6.8	60.3*	73.5*	-0.4	-14.0	3.5	18.9	13.5*	0.9
COc1cccc(-c2csc(NC(=O)Oc3ccccc3)n2)c1	5.5	2.8	2.6	-7.3	-10.2	-1.4	.	.	.
CNC(=S)N/N=C/c1cn(CCOc2cccc(OC)c2)c2ccccc12	-6.9	-3.4	10.0	15.0	-1.9	3.2	.	.	.
O=C(CCCSc1ccccc1)Nc1nc(-c2ccco2)c(-c2ccco2)s1	-6.9	44.3*	73.7*	21.3	-1.2	2.2	21.8	14.3*	2.2
COc1ccccc1/C=C/C=N/n1c(-c2cc(-c3ccccc3)n[nH]2)n[nH]c1=S	-10.2	26.1*	44.3*	-12.0	.	2.2	63.4*	24.7*	22.6*
O=C(CCn1nnc2ccccc21)N1CCN(c2cccc(C(F)(F)F)c2)CC1	.	-6.8	-0.5	.	.	.	.	.	.
COc1ccc(C2C=C(c3ccc(Br)cc3)Nc3nc(N4C(=O)CCC4=O)nn32)cc1 (stereo not given)	2.9	5.9	-2.1	-0.2	23.7	19.2	.	.	.
CCc1cc2cc3c(cc2nc1SCC(=O)Nc1cc(OC)c(OC)cc1C(=O)O)OCO3	.	.	.	.	7.2	.	.	.	.
O=S(=O)(O)c1cc(Cl)cc(N=Nc2ccc(O)cc2O)c1O	8.2	86.2*	90.5*	3.9	.	1.1	67.1*	31.4*	65.0*
CN(C)c1ccc2nc3ccc(=O)cc-3sc2c1	-2.0	60.0*	35.4*	-8.9	.	-5.3	31.2	11.9*	35.0*
O=C(CSc1ccccc1F)NC(=O)NC1CCCC1	-4.3	1.9	-1.9	-5.4	.	-5.5	.	.	.
Cc1ccc(S(=O)(=O)NC[C@@H]2C[C@H](c3ccccc3)ON2S(=O)(=O)c2ccc(C)cc2)cc1	.	1.1	.	.	.	.	.	.	.
COCCN=c1scc(-c2cccs2)n1/N=C/c1ccc(O)c(O)c1O	2.5	54.0*	47.6*	-6.7	-8.3	2.8	62.4*	30.4*	27.1*	DNA CAG DR=9.17*
Cc1cccc(N=C2NC(=O)/C(=C/C=C/c3ccco3)S2)c1C	2.9	29.3*	66.6*	11.8	-0.5	-9.1	64.0*	30.9*	30.8*
CCCCc1ccc(CC(=O)Nc2cc(S(=O)(=O)N3CCOCC3)ccc2O)cc1	8.0	31.7*	47.7*	-15.4	.	8.0	51.3*	16.1*	13.4
CC(/C=C/c1ccc(N(C)C)cc1)=N\N=C(/N)SC1CC(=O)N(c2ccc(C(=O)O)cc2)C1=O (stereo not given)	1.3	3.3	7.0	-9.7	-4.9	-5.5	.	.	.
CCOC(=O)C1=C(N)n2c(s/c(=C\c3ccco3)c2=O)=C(C(=O)OC(C)C)C1c1ccco1 (stereo not given)	5.9	42.9*	40.4*	-1.8	-3.7	-0.1	16.5	7.1*	5.6
COc1cc2cc3c(N)c(C(=O)Nc4sc(C)c(C)c4C#N)sc3nc2cc1OC	3.2	27.0*	53.1*	-6.0	10.6	-0.7	61.5*	31.1*	2.0
CCn1c(SCc2ccccc2)nc2cc(S(N)(=O)=O)ccc21	7.1	-4.8	1.9	1.3	.	-5.2	.	.	.
O=C(NC1CCN(Cc2ccccc2)CC1)c1cc(S(=O)(=O)Nc2ccc(F)cc2)ccc1Cl	-17.4	2.9	4.5	-12.5	.	-11.2	.	.	.
O=C(CSc1ccc(-c2ccco2)nn1)c1cccc([N+](=O)[O-])c1	0.2	31.4*	35.5*	1.8	9.6	-8.2	16.8	11.3*	4.2
Cc1ccc(NC(=S)NNc2ccc([N+](=O)[O-])cc2S(=O)(=O)Nc2ccccc2C(=O)O)cc1C	10.0	26.8*	91.1*	-13.8	-9.4	-1.6	93.5*	70.3*	39.5*
CCN(C(=O)COC(=O)/C=C/c1nc2ccccc2s1)c1c(N)n(Cc2ccccc2)c(=O)[nH]c1=O	-10.5	0.3	2.3	-1.5	.	-4.0	.	.	.
COc1ccccc1OS(=O)(=O)c1ccc(NC(C)=O)cc1	3.9	-2.1	-3.1	3.1	8.1	2.2	.	.	.
SMILES	TLR9-MyD88 block	PRMT1 FP inh	rCAG RNA binder	ABHD5 PLIN5 PPI	TLR4-MyD88 BLA	NOD2-RIPK2 inh	rCAG binder conf	DNA CAG counter	PRMT1 confirm	others
Cc1ccc(C)c(NC(=O)CSc2sc3c(O)cc(=O)[nH]c3c2C#N)c1	1.8	55.2*	51.1*	-8.6	.	-0.8	29.0	11.2*	7.1
CC1CCCCN1CCCNc1ccc(C(CC(N)=O)NC(=O)Cc2cccc3ccccc23)cc1[N+](=O)[O-] (stereo not given)	2.0	-2.8	-0.6	8.8	.	-14.7	.	.	.
S=c1[nH]nc(-c2cc(-c3ccccc3)n[nH]2)n1/N=C/c1cccs1	3.7	27.7*	35.5*	-10.5	.	-1.2	39.2*	10.3*	30.9*
[N-]=C=C1C(=S)NC(=O)[C@H]([n+]2ccccc2)[C@H]1c1ccc(Cl)cc1	4.6	25.4*	43.6*	-12.7	.	-0.4	64.0*	27.7*	31.6*
Cc1ccc(S(=O)(=O)N2CCC(C(=O)OCC(=O)N3CCC(C)CC3)CC2)cc1C	-5.2	-3.0	-6.8	4.0	.	-3.6	.	.	.
Cc1ccc(NC2=CC(=O)CC(C)(C)C2)cc1C	-0.8	2.2	-4.0	-0.1	2.1	1.3	.	.	.
O=C(CSc1nc2ccccc2s1)Nc1cc(S(=O)(=O)N2CCOCC2)ccc1O	2.5	37.7*	48.8*	-0.8	4.1	-17.6	39.7*	15.9*	40.1*
O=C(c1cc(O)c(O)c([N+](=O)[O-])c1)c1ccccc1F	5.5	34.8*	35.3*	10.3	.	-11.3	34.6*	6.4*	11.7
COc1ccc(C(=O)Nc2ccc(C(=O)O)cc2NC(=O)c2ccc(OC)cc2)cc1	7.3	2.6	35.7*	-2.6	.	1.9	20.1	2.6	.
CC(=O)OCCCNc1cc(SCc2ccco2)c2nonc2c1[N+](=O)[O-]	-1.1	54.0*	59.6*	3.1	6.7	-20.1	22.0	9.8*	13.6
[N-]=C=C1C(=O)NC(=O)C([n+]2ccc(-c3ccncc3)cc2)C1c1ccccc1C(F)(F)F (stereo not given)	-0.4	7.8	33.8	-5.5	.	0.7	.	.	.
Cn1cc(/C=C2\SC(=O)N(c3ccccc3)C2=O)c2ccccc21	-10.5	0.3	0.7	4.1	8.5	8.6	.	.	.
CC(O)CSc1nc2c(c(=O)[nH]c(=O)n2C)n1Cc1ccccc1Cl (stereo not given)	4.1	0.4	-0.1	-2.7	.	7.8	.	.	.
